Screens deposited in PubChem by National Center for Advancing Translational Sciences (NCATS).
Pf growth 48h = P. falciparum growth inhibition at 48 hours (one generation) | P. falciparum luciferase growth in erythrocytes, 48 h | Potency, µM (top dose mostly 28.7 µM), most hits filed as inhibitors | 310,000 compounds, 5.9% hits | AID 504832
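Firefly luciferase activity from engineered P. falciparum reports growth; inhibitors lower the luminescent signal. Cultures contained 2% hematocrit erythrocytes at 0.1% final parasitemia.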
Pf growth 96h = P. falciparum growth inhibition at 96 hours. P. falciparum luciferase reporter growth, 96 h. Potency, µM (highest dose often 28.7 µM), actives largely listed as inhibitors. 320,000 compounds, 6.9% hits
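Erythrocytes infected with luciferase-expressing P. falciparum were dispensed at 2% hematocrit and 0.05% parasitemia (final), then incubated with compounds 96 hours at 37 C in 5% CO2. Luminescence after detection reagent addition reported growth.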
Shiga toxin inh = inhibitors of Shiga toxin in Vero cells; Vero cells, Shiga toxin protein synthesis inhibition reporter; inhibition, % at 38.7 µM; 290,000 compounds, 9.2% hits; AID 2315; in the data active = inhibition mostly above about 28%, no sharp cut-off; inactive = mostly below about 43%
HCV inh = inhibitors of hepatitis C virus infection. 340,000 compounds, 3.4% hits. Huh7.5.1 HCVcc-Cre infection, luciferase reporter, 44 h. Potency, µM (doses to about 41.8 µM), most hits filed as inhibitors
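Whole-lifecycle infectious HCVcc-Cre system; cells 1,000/well, compound then virus (~0.5 moi) added 4 h after plating, 44 h culture. Luciferase read 15 sec following 15 min substrate incubation, room temp.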
HCMV inh = human cytomegalovirus inhibition; HFF cells, HCMV-luciferase reporter, 72 h; stronger effect = lower value; activity change, negative = inhibition, % at 57.5 µM; 410,000 compounds, 4.5% hits; AID 1259415; in the data active = activity change below about -60%; inconclusive = no clear call, values can overlap the other calls; inactive = above about -39%
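Inhibition of viral replication was scored as loss of reporter luminescence in HFFs infected with HCMV-luciferase (MOI 1 PFU/cell) for 72 h; compounds tested at 2 doses, normalized to buffer and Salinomycin controls.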
CHX counter = counter-screen for Shiga toxin inhibitors: cycloheximide protein synthesis inhibition; cell reporter, cycloheximide protein synthesis inhibition counterscreen; max response, %; 300,000 compounds, 12% hits; in the data active = max response mostly above about 13%, no sharp cut-off; inactive = mostly below about 14%; note: read at 38.3 µM for the half of the compounds with a filed dose
Numbers stand for hits; - = inactive; ? = inconclusive; . = not tested or not shown; [ ] = another dose, or the depositor's remark. An excerpt weighted towards active compounds, which were near 21% of everything screened. Unless noted, calls come from the whole dose curve; as a rule, active = well fitted inhibition curve with a large enough effect; inconclusive = small, poorly fitted or top-dose-only effect, or another doubt; inactive = no such curve, though single readings can be large or run the other way.

SMILES	Pf growth 48h	Pf growth 96h	Shiga toxin inh	HCV inh	HCMV inh	CHX counter
COc1ccc(Cl)cc1N(C)C(=O)c1ccc2c(=O)n3c(nc2c1)CCCCC3	.	.	.	.	-	.
O=C(O)c1ccc(NC(=O)c2cccc(N3C(=O)C4C5CCC(C5)C4C3=O)c2)cc1 (stereo not given)	-	?	-	-	-	-
CC1CCN(C(=S)NC(=O)c2ccc(F)cc2)CC1	.	.	.	-	-	.
C#C[C@]1(O)CC[C@H]2[C@@H]3CCc4cc(OC)ccc4[C@H]3CC[C@@]21C	-	-	-	-[8.37 µM]	-	-
Clc1cc(-c2ccccc2)nc(-c2ccccc2)n1	.	.	.	?	-	.
Cc1cccc(N(C)S(=O)(=O)c2nnc(NC(=O)C(C)(C)C)s2)c1	.	.	.	.	-	.
Cc1nnc(SCC(=O)c2ccc(Cl)cc2)s1	-	-	87	-	?	43
O=C(CSc1nc2cc(C(=O)O)ccc2c(=O)n1-c1ccc(F)cc1)Nc1ccc(F)c(F)c1F	.	?	-	-	-	-
C/C(=N/Oc1nc(C)cc(C)n1)c1ccccc1	.	-	-	-	-	19
CCc1ccc(/C=C2\SC(=S)N(CCCC(=O)Nc3nccs3)C2=O)cc1	-	?	-	-	-93.5	-
COc1ccc(-c2nc(C#N)c(NCc3ccco3)o2)cc1	-	-	73.2	-	-	27.7
c1coc(CNCc2cccs2)c1	-	9.28µM	-	-	-	-
Cc1ccc(Nc2nc(NCc3ccco3)c3ccccc3n2)cc1	-	-	-	3.55µM	-82.4	29.6
Cc1ccc2c(CC(=O)Nc3ccc(S(=O)(=O)N4CCCCC4C)cc3)coc2c1C (stereo not given)	.	.	.	.	-	.
CCOc1ccc(C(=O)NCc2ccco2)cc1OCC	-	-	-	-	-	-
CN(C)c1ccc(C(C(=O)NCc2ccccc2)N(Cc2ccco2)C(=O)c2snc(C(N)=O)c2N)cc1 (stereo not given)	?	?	-	13µM	-76	-
CCOc1ccc2nc(NC(NC(C)=O)(C(=O)OC)C(F)(F)F)sc2c1 (stereo not given)	-	7.38µM	-	-	-	-
C=CCn1c(CCNC(=O)c2cccs2)nnc1SCC(=O)Nc1cccc(C(C)=O)c1	-	9.3µM	-	-	-	-
CC(C)C[C@H](NC(=O)[C@H](CCCCN)NC(=O)[C@H](CCCNC(=N)N)NC(=O)[C@H](C)NC(=O)[C@H](CO)NC(=O)[C@H](CCCCN)NC(=O)[C@H](CCCNC(=N)N)NC(=O)[C@H](C)NC(=O)CNC(=O)[C@@H](NC(=O)[C@H](Cc1ccccc1)NC(=O)CNC(=O)CNC(=O)[C@@H](N)Cc1ccccc1)[C@@H](C)O)C(=O)N[C@@H](C)C(=O)N[C@@H](CC(N)=O)C(=O)N[C@@H](CCC(N)=O)C(=O)O	.	.	-	.	.	-
COc1cccc(N(C(=O)Cn2nnc(-c3ccc(C)o3)n2)C(C(=O)NC(C)(C)C)c2cccs2)c1 (stereo not given)	13µM	-	-	-	-	-
COc1ccc(/C=C(\C#N)C(=O)NCc2ccccc2)cc1O	?	-	-	-	?	-
C[C@@H]1CN([C@@H](C)CO)C(=O)c2cc(NS(=O)(=O)c3ccc(Cl)cc3)ccc2O[C@H]1CN(C)Cc1ccncc1	.	.	.	-	-	.
CN1C[C@@H]2[C@@H]3C(=O)N(Cc4ccccc4)C(=O)[C@@H]3[C@](C)(C1=O)N2C(=O)c1ccc(Br)cc1	.	.	.	-	-	.
CCOc1ccc(N2CC(NC(=O)C3CCCC3)CC2=O)cc1 (stereo not given)	.	.	.	.	-	.
Cc1ccc(OCc2nc3ccccc3[nH]2)cc1	-	-	57	-	-	61
SMILES	Pf growth 48h	Pf growth 96h	Shiga toxin inh	HCV inh	HCMV inh	CHX counter
C/C(=N/NC(=O)c1cccs1)c1cccs1	-	-	75.8	-	-	42.7
Fc1ccc(C(Nc2ccccc2Cl)c2nnc(-c3ccccc3Cl)o2)cc1 (stereo not given)	.	.	.	.	-	.
ClC1(Cl)CC1CSc1nnc(-c2ccncc2)o1 (stereo not given)	-	?	-	-	-	19
COc1cc(/C=N/Nc2ccccn2)ccc1O	-	-	74	-	-	49
CN(C)CCn1c(C(=O)O)cc2ccccc21	-	?	-	-	-	-
c1ccc2nc(-c3nc4ccccc4[nH]3)ccc2c1	-	.	-	-	-	14
O=C(Nc1cccnc1)c1cnc2ccccc2n1	-	?	70	-	-	13
O=C(NO)c1ccc(C(=O)N(C2CCCCC2)C2CCCCC2)cc1	3.29µM	-	-	?	-	-
